# Laboratory results taken from article PMC11006913.
# Tests used:
# Test in all cases: PBM; 200 nM protein, PBS
# Details in all cases: dsDNA, one strand shown
# [1] = target: HOXA2 (Homo sapiens, UniProt O43364 129-215, R185T)
# [2] = target: HOXA2 (Homo sapiens, UniProt O43364 129-215, R185K)
# [3] = target: HOXA2 (Homo sapiens, UniProt O43364 129-215, Y150S)
# [4] = target: HOXA2 (Homo sapiens, UniProt O43364 129-215)
# [5] = target: HOXA4 (Homo sapiens, UniProt Q00056 201-287, W262F)
# [6] = target: VAX1 (Homo sapiens, UniProt Q5SQQ9 86-172)
# Sequence of VAX1 (Homo sapiens, UniProt Q5SQQ9 86-172) (Q5SQQ9 86-172): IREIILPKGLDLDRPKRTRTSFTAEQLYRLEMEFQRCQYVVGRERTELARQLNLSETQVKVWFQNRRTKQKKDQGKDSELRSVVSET
# [7] = target: VAX1 (Homo sapiens, UniProt Q5SQQ9 86-172, T142I)
# Sequence of VAX1 (Homo sapiens, UniProt Q5SQQ9 86-172, T142I) (Q5SQQ9 86-172 T142I): as the sequence (Q5SQQ9 86-172) above, with T57I counted along it
# [8] = target: VAX1 (Homo sapiens, UniProt Q5SQQ9 86-172, K157R)
# Sequence of VAX1 (Homo sapiens, UniProt Q5SQQ9 86-172, K157R) (Q5SQQ9 86-172 K157R): as the sequence (Q5SQQ9 86-172) above, with K72R counted along it
# [9] = target: ALX1 (Homo sapiens, UniProt Q15699 118-204, L144R)
# Sequence of ALX1 (Q15699 118-204 L144R): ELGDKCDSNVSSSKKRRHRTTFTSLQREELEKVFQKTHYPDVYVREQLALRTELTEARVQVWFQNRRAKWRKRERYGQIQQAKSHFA
# Sequence of HOXA2 (Homo sapiens, UniProt O43364 129-215, R185K) (O43364 129-215 R185K): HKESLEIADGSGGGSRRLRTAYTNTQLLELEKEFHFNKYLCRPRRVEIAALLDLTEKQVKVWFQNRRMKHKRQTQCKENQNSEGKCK
# Sequence of HOXA2 (Homo sapiens, UniProt O43364 129-215) (O43364 129-215): as the sequence (O43364 129-215 R185K) above, with K57R counted along it
# Sequence of HOXA2 (Homo sapiens, UniProt O43364 129-215, R185T) (O43364 129-215 R185T): as the sequence (O43364 129-215 R185K) above, with K57T counted along it
# Sequence of HOXA2 (Homo sapiens, UniProt O43364 129-215, Y150S) (O43364 129-215 Y150S): as the sequence (O43364 129-215 R185K) above, with Y22S, K57R counted along it
# Sequence of HOXA4 (Q00056 201-287 W262F): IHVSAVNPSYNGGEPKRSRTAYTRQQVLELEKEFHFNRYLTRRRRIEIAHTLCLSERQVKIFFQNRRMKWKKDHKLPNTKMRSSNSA
sequence,measurement,setting,value
CCCCCTCC,binding signal,[1],"6.95 upbm affinity estimate (log intensity, higher = more binding, comparable within an allelic series)"
same,binding signal,[2],"9.98 upbm affinity estimate (log intensity, higher = more binding, comparable within an allelic series)"
same,binding signal,[3],"10.1 upbm affinity estimate (log intensity, higher = more binding, comparable within an allelic series)"
same,binding signal,[4],"6.89 upbm affinity estimate (log intensity, higher = more binding, comparable within an allelic series)"
AGTTAACG,binding signal,[1],"9.97 upbm affinity estimate (log intensity, higher = more binding, comparable within an allelic series)"
same,binding signal,[2],"12.2 upbm affinity estimate (log intensity, higher = more binding, comparable within an allelic series)"
same,binding signal,[3],"10.7 upbm affinity estimate (log intensity, higher = more binding, comparable within an allelic series)"
same,binding signal,[4],"9.96 upbm affinity estimate (log intensity, higher = more binding, comparable within an allelic series)"
ACCTCGCC,binding signal,[1],"7.06 upbm affinity estimate (log intensity, higher = more binding, comparable within an allelic series)"
same,binding signal,[2],"10.2 upbm affinity estimate (log intensity, higher = more binding, comparable within an allelic series)"
same,binding signal,[3],"10.4 upbm affinity estimate (log intensity, higher = more binding, comparable within an allelic series)"
same,binding signal,[4],"6.93 upbm affinity estimate (log intensity, higher = more binding, comparable within an allelic series)"
GAGCCCGC,binding signal,[1],"7.09 upbm affinity estimate (log intensity, higher = more binding, comparable within an allelic series)"
same,binding signal,[2],"10.2 upbm affinity estimate (log intensity, higher = more binding, comparable within an allelic series)"
same,binding signal,[3],"10.4 upbm affinity estimate (log intensity, higher = more binding, comparable within an allelic series)"
same,binding signal,[4],"7.5 upbm affinity estimate (log intensity, higher = more binding, comparable within an allelic series)"
GGATATTA,binding signal,[1],"10.4 upbm affinity estimate (log intensity, higher = more binding, comparable within an allelic series)"
same,binding signal,[2],"12 upbm affinity estimate (log intensity, higher = more binding, comparable within an allelic series)"
same,binding signal,[3],"10.8 upbm affinity estimate (log intensity, higher = more binding, comparable within an allelic series)"
same,binding signal,[4],"10.6 upbm affinity estimate (log intensity, higher = more binding, comparable within an allelic series)"
GCAACCCC,binding signal,[1],"7.26 upbm affinity estimate (log intensity, higher = more binding, comparable within an allelic series)"
same,binding signal,[2],"10.1 upbm affinity estimate (log intensity, higher = more binding, comparable within an allelic series)"
same,binding signal,[3],"10.4 upbm affinity estimate (log intensity, higher = more binding, comparable within an allelic series)"
same,binding signal,[4],"7.17 upbm affinity estimate (log intensity, higher = more binding, comparable within an allelic series)"
ACACTAAT,binding signal,[1],"11.5 upbm affinity estimate (log intensity, higher = more binding, comparable within an allelic series)"
same,binding signal,[2],"12.6 upbm affinity estimate (log intensity, higher = more binding, comparable within an allelic series)"
same,binding signal,[3],"10.9 upbm affinity estimate (log intensity, higher = more binding, comparable within an allelic series)"
same,binding signal,[4],"11.3 upbm affinity estimate (log intensity, higher = more binding, comparable within an allelic series)"
CTACGCCC,binding signal,[1],"7.29 upbm affinity estimate (log intensity, higher = more binding, comparable within an allelic series)"
same,binding signal,[2],"10.3 upbm affinity estimate (log intensity, higher = more binding, comparable within an allelic series)"
same,binding signal,[3],"10.5 upbm affinity estimate (log intensity, higher = more binding, comparable within an allelic series)"
same,binding signal,[4],"7.38 upbm affinity estimate (log intensity, higher = more binding, comparable within an allelic series)"
AAGGCCCC,binding signal,[1],"7.25 upbm affinity estimate (log intensity, higher = more binding, comparable within an allelic series)"
same,binding signal,[2],"10.3 upbm affinity estimate (log intensity, higher = more binding, comparable within an allelic series)"
same,binding signal,[3],"10.3 upbm affinity estimate (log intensity, higher = more binding, comparable within an allelic series)"
same,binding signal,[4],"7.19 upbm affinity estimate (log intensity, higher = more binding, comparable within an allelic series)"
CGTCATTA,binding signal,[1],"12.3 upbm affinity estimate (log intensity, higher = more binding, comparable within an allelic series)"
same,binding signal,[2],"13.2 upbm affinity estimate (log intensity, higher = more binding, comparable within an allelic series)"
same,binding signal,[3],"10.8 upbm affinity estimate (log intensity, higher = more binding, comparable within an allelic series)"
same,binding signal,[5],"11.4 upbm affinity estimate (log intensity, higher = more binding, comparable within an allelic series)"
same,binding signal,[4],"12.3 upbm affinity estimate (log intensity, higher = more binding, comparable within an allelic series)"
GGTAACGA,binding signal,[1],"9.98 upbm affinity estimate (log intensity, higher = more binding, comparable within an allelic series)"
same,binding signal,[2],"12.2 upbm affinity estimate (log intensity, higher = more binding, comparable within an allelic series)"
same,binding signal,[3],"10.8 upbm affinity estimate (log intensity, higher = more binding, comparable within an allelic series)"
same,binding signal,[4],"10 upbm affinity estimate (log intensity, higher = more binding, comparable within an allelic series)"
CCCCCCCG,binding signal,[1],"6.93 upbm affinity estimate (log intensity, higher = more binding, comparable within an allelic series)"
same,binding signal,[2],"9.85 upbm affinity estimate (log intensity, higher = more binding, comparable within an allelic series)"
same,binding signal,[3],"10.2 upbm affinity estimate (log intensity, higher = more binding, comparable within an allelic series)"
same,binding signal,[4],"7.13 upbm affinity estimate (log intensity, higher = more binding, comparable within an allelic series)"
GGGAGCCC,binding signal,[1],"7.4 upbm affinity estimate (log intensity, higher = more binding, comparable within an allelic series)"
same,binding signal,[2],"10.3 upbm affinity estimate (log intensity, higher = more binding, comparable within an allelic series)"
same,binding signal,[6],"7.23 upbm affinity estimate (log intensity, higher = more binding, comparable within an allelic series)"
same,binding signal,[7],"7.09 upbm affinity estimate (log intensity, higher = more binding, comparable within an allelic series)"
same,binding signal,[3],"10.5 upbm affinity estimate (log intensity, higher = more binding, comparable within an allelic series)"
same,binding signal,[4],"7.35 upbm affinity estimate (log intensity, higher = more binding, comparable within an allelic series)"
same,binding signal,[8],"7.13 upbm affinity estimate (log intensity, higher = more binding, comparable within an allelic series)"
CTACATTA,binding signal,[1],"10.6 upbm affinity estimate (log intensity, higher = more binding, comparable within an allelic series)"
same,binding signal,[2],"12.2 upbm affinity estimate (log intensity, higher = more binding, comparable within an allelic series)"
same,binding signal,[3],"10.8 upbm affinity estimate (log intensity, higher = more binding, comparable within an allelic series)"
same,binding signal,[4],"10.8 upbm affinity estimate (log intensity, higher = more binding, comparable within an allelic series)"
GGAGGCGA,binding signal,[1],"7.15 upbm affinity estimate (log intensity, higher = more binding, comparable within an allelic series)"
same,binding signal,[2],"10.6 upbm affinity estimate (log intensity, higher = more binding, comparable within an allelic series)"
same,binding signal,[3],"10.4 upbm affinity estimate (log intensity, higher = more binding, comparable within an allelic series)"
same,binding signal,[4],"7.38 upbm affinity estimate (log intensity, higher = more binding, comparable within an allelic series)"
CGATTACA,binding signal,[1],"10.3 upbm affinity estimate (log intensity, higher = more binding, comparable within an allelic series)"
same,binding signal,[2],"12 upbm affinity estimate (log intensity, higher = more binding, comparable within an allelic series)"
same,binding signal,[3],"10.7 upbm affinity estimate (log intensity, higher = more binding, comparable within an allelic series)"
same,binding signal,[4],"9.9 upbm affinity estimate (log intensity, higher = more binding, comparable within an allelic series)"
CTGATTAA,binding signal,[1],"11.9 upbm affinity estimate (log intensity, higher = more binding, comparable within an allelic series)"
same,binding signal,[2],"12.9 upbm affinity estimate (log intensity, higher = more binding, comparable within an allelic series)"
same,binding signal,[9],"11.1 upbm affinity estimate (log intensity, higher = more binding, comparable within an allelic series)"
same,binding signal,[3],"10.8 upbm affinity estimate (log intensity, higher = more binding, comparable within an allelic series)"
same,binding signal,[4],"11.5 upbm affinity estimate (log intensity, higher = more binding, comparable within an allelic series)"
CCCCCACC,binding signal,[1],"6.87 upbm affinity estimate (log intensity, higher = more binding, comparable within an allelic series)"
same,binding signal,[2],"9.85 upbm affinity estimate (log intensity, higher = more binding, comparable within an allelic series)"
same,binding signal,[3],"10.3 upbm affinity estimate (log intensity, higher = more binding, comparable within an allelic series)"
same,binding signal,[4],"6.86 upbm affinity estimate (log intensity, higher = more binding, comparable within an allelic series)"
AGAATTAT,binding signal,[1],"9.79 upbm affinity estimate (log intensity, higher = more binding, comparable within an allelic series)"
same,binding signal,[2],"11.6 upbm affinity estimate (log intensity, higher = more binding, comparable within an allelic series)"
same,binding signal,[3],"10.7 upbm affinity estimate (log intensity, higher = more binding, comparable within an allelic series)"
same,binding signal,[4],"9.68 upbm affinity estimate (log intensity, higher = more binding, comparable within an allelic series)"
CCACCCCC,binding signal,[1],"7.29 upbm affinity estimate (log intensity, higher = more binding, comparable within an allelic series)"
same,binding signal,[2],"10.2 upbm affinity estimate (log intensity, higher = more binding, comparable within an allelic series)"
same,binding signal,[3],"10.4 upbm affinity estimate (log intensity, higher = more binding, comparable within an allelic series)"
same,binding signal,[4],"6.98 upbm affinity estimate (log intensity, higher = more binding, comparable within an allelic series)"
